Consider 9 compounds from PubChem BioAssay (NCI).

Test systems include SR leukemia; RPMI-8226 leukemia; OVCAR-8 ovarian; OVCAR-5 ovarian; OVCAR-4 ovarian; SK-OV-3 ovarian; IGROV1 ovarian; OVCAR-3 ovarian; HS 578T breast; NCI/ADR-RES ovarian; T-47D breast; BT-549 breast; MDA-MB-435 melanoma; SW-620 colon; MCF7 breast; HCT-116 colon; HCC-2998 colon; KM12 colon.
Holding throughout (test): NCI-60 one-dose screen, 48 h (100 = growth as untreated, 0 = no growth, -100 = all killed)
Holding throughout (settings): 10 µM unless noted

This is part of a sample that, as a whole, favours compounds with a hit. Of some 83,000 tested, about 20% had one in any assay.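 Note: values are percent growth. 100 is the growth of untreated cells, values between 100 and 0 indicate rising inhibition; between -100 and 0 indicates cell death.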 Values without a mark were called inactive. The source made the active and inactive calls. How the source made its calls: active means growth percent below 10; inactive means the rest.

As for `COc1cnc2c(c1)C(=O)c1c-2n(CCCNCCO)c(=O)c2ccncc12`, the growth was -4.25% (active) in the assay on SR leukemia; -4.03% (active) in the assay on RPMI-8226 leukemia; -6.28% (active) with OVCAR-8 ovarian; -0.667% (active) in the assay on OVCAR-5 ovarian; -4.81% (active) in the assay with OVCAR-4 ovarian; 6.1% (active) in the assay on SK-OV-3 ovarian. The growth in the assay on IGROV1 ovarian was 15.6%; in the assay on OVCAR-3 ovarian, 8.44% (active); in the assay on HS 578T breast it was 23.5%; in the assay on NCI/ADR-RES ovarian it was 58.8%; in the assay on T-47D breast it was -4.8% (active); in the assay on BT-549 breast it was 19%. Moreover, the growth in the assay on MDA-MB-435 melanoma is 5.96% (active); in the assay with SW-620 colon, 9.91% (active); in the assay with MCF7 breast, 0.768% (active); in the assay with HCT-116 colon it was -49.8% (active); in the assay on HCC-2998 colon it was 26.4%; in the assay on KM12 colon it was 6.99% (active).
Turning to `O=C(/C=C/c1cn(-c2ccccc2)nc1-c1ccc([N+](=O)[O-])cc1)c1ccc(Cl)cc1`, the growth in the assay on SR leukemia is -22.6% (active); in the assay on RPMI-8226 leukemia it was 38.3%; in the assay on OVCAR-8 ovarian, 38.1%; in the assay with OVCAR-5 ovarian, 34.2%; in the assay with OVCAR-4 ovarian, -21.8% (active); in the assay with SK-OV-3 ovarian, 66.5%. For the same compound, the growth is 48% in the assay with IGROV1 ovarian; 10.6% with OVCAR-3 ovarian; -12% (active) in the assay with HS 578T breast; 41.1% in the assay with NCI/ADR-RES ovarian; 31.4% in the assay with T-47D breast; 62.7% with BT-549 breast. The growth was 59.5% in the assay on MDA-MB-435 melanoma; -27.6% (active) with SW-620 colon; 25.4% in the assay with MCF7 breast; -12.6% (active) with HCT-116 colon; -22% (active) with HCC-2998 colon; 41.8% in the assay on KM12 colon.
On to `COc1cc(NC(C)CCCNC(C)C)c2ncccc2c1OC` (configuration not stated), for which the growth in the assay with SR leukemia is 110%; with RPMI-8226 leukemia it was 87.7%; with OVCAR-8 ovarian it was 91.3%; in the assay on OVCAR-5 ovarian, 91.4%; with OVCAR-4 ovarian, 76.1%; in the assay with SK-OV-3 ovarian it was 96.3%. In addition, the growth is 75.9% in the assay with IGROV1 ovarian; 70% with OVCAR-3 ovarian; 91.9% in the assay with HS 578T breast; 85.4% in the assay with NCI/ADR-RES ovarian; 31.6% with T-47D breast; 94.4% in the assay with BT-549 breast. In addition, the growth is 108% with MDA-MB-435 melanoma; 92.6% with SW-620 colon; 93.5% with MCF7 breast; 92% in the assay with HCT-116 colon; 91.7% in the assay on HCC-2998 colon; 106% in the assay with KM12 colon.
Regarding `Cc1ccccc1Cn1cnc2ccc(-c3cc(NC(=O)c4ccc(NC5CCN(C)CC5)cc4)n[nH]3)cc21`, the growth with SR leukemia was 52.9%; in the assay with RPMI-8226 leukemia it was 77.1%; in the assay with OVCAR-8 ovarian, 104%; with OVCAR-5 ovarian, 69.9%; in the assay with OVCAR-4 ovarian, 62.5%; with SK-OV-3 ovarian, 75.7%. The growth in the assay on IGROV1 ovarian is 26.5%; with OVCAR-3 ovarian, 99.8%; in the assay on HS 578T breast, 2.06% (active); in the assay on NCI/ADR-RES ovarian, 104%; in the assay with T-47D breast, 92.2%; in the assay on BT-549 breast, 68.2%. For the same compound, the growth is 61% in the assay on MDA-MB-435 melanoma; 93.1% with SW-620 colon; 77.1% in the assay on MCF7 breast; 48.8% with HCT-116 colon; 90.5% with HCC-2998 colon; 39.6% in the assay on KM12 colon.
On to `COc1ccc(-c2cn(-c3cc(OC)c(OC)c(OC)c3)c(=O)n2C(C)=O)cc1`, for which the growth is 22.2% with SR leukemia; 95.9% in the assay with RPMI-8226 leukemia; 94.5% in the assay on OVCAR-8 ovarian; 84.5% in the assay with OVCAR-5 ovarian; 84.9% with OVCAR-4 ovarian; 104% in the assay with SK-OV-3 ovarian. The growth was 77.7% in the assay with IGROV1 ovarian; 109% in the assay with OVCAR-3 ovarian; 93.4% in the assay on HS 578T breast; 98.5% in the assay on NCI/ADR-RES ovarian; 73.9% with T-47D breast; 83.5% in the assay with BT-549 breast. The growth in the assay with MDA-MB-435 melanoma was 79.4%; in the assay on SW-620 colon, 96.2%; in the assay with MCF7 breast, 89%; in the assay on HCT-116 colon, 85%; in the assay on HCC-2998 colon, 84.3%; in the assay on KM12 colon, 93.3%.
For `N#Cc1cccc(F)c1`, the growth with SR leukemia is 98.1%; in the assay on RPMI-8226 leukemia, 113%; in the assay with OVCAR-8 ovarian it was 109%; in the assay with OVCAR-5 ovarian, 83.1%; with OVCAR-4 ovarian it was 118%; with SK-OV-3 ovarian, 111%. Further, the growth in the assay on IGROV1 ovarian was 106%; with OVCAR-3 ovarian it was 126%; in the assay on HS 578T breast it was 107%; in the assay with NCI/ADR-RES ovarian, 104%; in the assay on T-47D breast it was 101%; with BT-549 breast, 111%. The growth was 105% with MDA-MB-435 melanoma; 109% with SW-620 colon; 112% in the assay on MCF7 breast; 106% in the assay on HCT-116 colon; 118% in the assay with HCC-2998 colon; 110% in the assay with KM12 colon.
Turning to `Nc1c(C(=O)Nc2ccccc2Cl)sc2nc3c(cc12)C(O)CCC3` (configuration not stated), the growth in the assay on SR leukemia was 13.4%; in the assay with RPMI-8226 leukemia, 25.2%; with OVCAR-8 ovarian, 32.3%; with OVCAR-5 ovarian it was 80.6%; in the assay with OVCAR-4 ovarian, 53.9%; in the assay on SK-OV-3 ovarian, 42.9%. In addition, the growth with IGROV1 ovarian was 57.2%; in the assay on OVCAR-3 ovarian, 15.5%; in the assay on HS 578T breast, 58.5%; with NCI/ADR-RES ovarian it was 18.8%; with T-47D breast it was 38.6%; with BT-549 breast, 52.1%. Moreover, the growth was 1.93% (active) in the assay on MDA-MB-435 melanoma; 49.3% with SW-620 colon; 24.4% in the assay on MCF7 breast; 29.3% in the assay on HCT-116 colon; 64.3% in the assay on HCC-2998 colon; 31.9% in the assay on KM12 colon.
`O=C1NC(=O)c2c1c1c3ccccc3ccc1c1[nH]c3ccc(Br)cc3c21`: the growth in the assay with SR leukemia was 11.4%; with RPMI-8226 leukemia, -19.9% (active); in the assay with OVCAR-8 ovarian, 14.7%; in the assay on OVCAR-5 ovarian it was 29.7%; in the assay on OVCAR-4 ovarian, 10.3%; with SK-OV-3 ovarian, 31%. In addition, the growth is 14.4% in the assay with IGROV1 ovarian; 8.73% (active) with OVCAR-3 ovarian; 78.4% with HS 578T breast; 3.52% (active) in the assay on NCI/ADR-RES ovarian; 4.7% (active) with T-47D breast; 39.4% in the assay on BT-549 breast. The growth in the assay on MDA-MB-435 melanoma is 14%; in the assay on SW-620 colon, 18%; in the assay on MCF7 breast, 9.71% (active); in the assay on HCT-116 colon, 7.95% (active); in the assay on HCC-2998 colon, 49.3%; with KM12 colon, 4.99% (active).
Consider `COc1ccc2[nH]cc(-c3nc(-c4cn(C)c5c(Cl)nccc45)cs3)c2c1`, for which the growth was 13.9% in the assay with SR leukemia; 44.7% with RPMI-8226 leukemia; 22.9% in the assay on OVCAR-8 ovarian; 97.4% with OVCAR-5 ovarian; 68.8% in the assay on OVCAR-4 ovarian; 60.1% with SK-OV-3 ovarian. For the same compound, the growth in the assay on IGROV1 ovarian is 71.3%; with OVCAR-3 ovarian, 77.6%; in the assay with HS 578T breast, 54.3%; with NCI/ADR-RES ovarian, 11.1%; in the assay with T-47D breast, 11.6%; in the assay with BT-549 breast, 45%. For the same compound, the growth in the assay with MDA-MB-435 melanoma was 6.78% (active); in the assay with SW-620 colon, -5.25% (active); in the assay with MCF7 breast it was 43.9%; with HCT-116 colon it was 43.9%; with HCC-2998 colon, 62%; in the assay on KM12 colon it was 32%.
